Test results reported in the supplement of paper PMC11006884.
About 6,500 targets were measured; listed, in parts, are those with a hit and a random draw of the rest. About 2% of all pairs of compound and target were hits.

compound: COC(=O)C#Cc1ccccc1 [methyl 3-phenylpropiolate]; assay: log2 ratio of iodoacetamide-alkyne labeling of the cysteine site, DMSO over compound (competition); higher = stronger covalent engagement of the cysteine by the compound, active = 1 or more; conditions: 500 µM; treatment time 1 h; system: HEK293T cell lysate
In short: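 HEK293T lysate (2 mg/mL) was treated with DMSO or electrophile (500 µM, 1 h, ambient temperature), then iodoacetamide alkyne (1 h), clicked to sCIP-TMT reagents, pooled, trypsin-digested overnight at 37 °C, streptavidin-enriched and acid-eluted. Peptides were run on Orbitrap Eclipse LC-MS/MS with FAIMS and quantified in FragPipe. The log2 competition ratio per cysteine is mean control-channel over mean compound-channel reporter intensity. Duplicate channels and three replicates were used, and cysteines quantified in only one replicate were excluded.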

Sequence of UniProt P08574 (P08574 whole entry, looked up): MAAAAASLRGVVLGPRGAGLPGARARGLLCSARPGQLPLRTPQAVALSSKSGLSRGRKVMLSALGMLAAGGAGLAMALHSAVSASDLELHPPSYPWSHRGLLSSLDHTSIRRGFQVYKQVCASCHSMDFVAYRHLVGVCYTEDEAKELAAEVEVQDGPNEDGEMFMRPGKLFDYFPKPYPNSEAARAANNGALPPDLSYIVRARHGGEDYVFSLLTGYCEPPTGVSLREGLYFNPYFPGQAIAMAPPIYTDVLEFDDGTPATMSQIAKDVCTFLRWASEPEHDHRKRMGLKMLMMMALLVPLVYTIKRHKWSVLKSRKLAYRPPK
Sequence of UniProt P38432 (P38432 whole entry, looked up): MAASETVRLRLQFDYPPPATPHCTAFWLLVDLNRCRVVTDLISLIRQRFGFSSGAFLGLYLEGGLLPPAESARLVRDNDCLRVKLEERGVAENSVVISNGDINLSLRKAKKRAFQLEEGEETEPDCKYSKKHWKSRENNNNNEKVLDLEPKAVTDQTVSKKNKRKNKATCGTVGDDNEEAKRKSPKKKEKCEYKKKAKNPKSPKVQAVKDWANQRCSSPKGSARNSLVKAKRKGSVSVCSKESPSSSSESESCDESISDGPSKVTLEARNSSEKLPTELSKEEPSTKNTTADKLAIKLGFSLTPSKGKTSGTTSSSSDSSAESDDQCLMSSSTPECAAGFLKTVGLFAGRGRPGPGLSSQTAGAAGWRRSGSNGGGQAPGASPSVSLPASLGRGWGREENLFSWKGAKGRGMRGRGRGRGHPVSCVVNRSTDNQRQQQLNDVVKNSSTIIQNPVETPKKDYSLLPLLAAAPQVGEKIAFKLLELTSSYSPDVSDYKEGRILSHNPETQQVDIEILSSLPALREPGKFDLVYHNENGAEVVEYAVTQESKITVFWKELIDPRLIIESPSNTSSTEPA
Sequence of UniProt P49368 (P49368 whole entry, looked up): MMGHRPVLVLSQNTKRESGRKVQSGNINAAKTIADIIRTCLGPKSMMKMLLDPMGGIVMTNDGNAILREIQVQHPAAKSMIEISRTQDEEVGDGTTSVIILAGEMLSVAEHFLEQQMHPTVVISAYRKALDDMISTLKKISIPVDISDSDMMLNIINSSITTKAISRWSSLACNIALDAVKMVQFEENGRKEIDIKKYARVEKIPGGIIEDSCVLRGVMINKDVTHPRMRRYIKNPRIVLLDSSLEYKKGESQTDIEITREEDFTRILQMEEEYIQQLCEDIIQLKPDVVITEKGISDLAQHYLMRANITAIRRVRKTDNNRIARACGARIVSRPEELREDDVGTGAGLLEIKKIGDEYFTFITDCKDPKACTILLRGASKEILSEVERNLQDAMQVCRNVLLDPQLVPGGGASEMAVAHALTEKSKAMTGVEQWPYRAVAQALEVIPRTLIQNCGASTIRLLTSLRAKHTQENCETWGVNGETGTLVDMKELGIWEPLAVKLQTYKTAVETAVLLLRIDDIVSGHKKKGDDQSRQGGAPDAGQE
Sequence of UniProt P29372 (P29372 whole entry, looked up): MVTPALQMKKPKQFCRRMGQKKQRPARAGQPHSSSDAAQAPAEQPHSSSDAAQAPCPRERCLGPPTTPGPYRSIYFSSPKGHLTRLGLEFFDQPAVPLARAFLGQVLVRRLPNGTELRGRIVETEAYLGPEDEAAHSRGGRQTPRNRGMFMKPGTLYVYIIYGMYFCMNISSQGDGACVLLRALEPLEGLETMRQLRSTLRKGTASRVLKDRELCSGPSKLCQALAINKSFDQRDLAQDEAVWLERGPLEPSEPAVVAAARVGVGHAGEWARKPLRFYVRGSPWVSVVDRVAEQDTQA
Sequence of UniProt P46821 (P46821 whole entry, looked up): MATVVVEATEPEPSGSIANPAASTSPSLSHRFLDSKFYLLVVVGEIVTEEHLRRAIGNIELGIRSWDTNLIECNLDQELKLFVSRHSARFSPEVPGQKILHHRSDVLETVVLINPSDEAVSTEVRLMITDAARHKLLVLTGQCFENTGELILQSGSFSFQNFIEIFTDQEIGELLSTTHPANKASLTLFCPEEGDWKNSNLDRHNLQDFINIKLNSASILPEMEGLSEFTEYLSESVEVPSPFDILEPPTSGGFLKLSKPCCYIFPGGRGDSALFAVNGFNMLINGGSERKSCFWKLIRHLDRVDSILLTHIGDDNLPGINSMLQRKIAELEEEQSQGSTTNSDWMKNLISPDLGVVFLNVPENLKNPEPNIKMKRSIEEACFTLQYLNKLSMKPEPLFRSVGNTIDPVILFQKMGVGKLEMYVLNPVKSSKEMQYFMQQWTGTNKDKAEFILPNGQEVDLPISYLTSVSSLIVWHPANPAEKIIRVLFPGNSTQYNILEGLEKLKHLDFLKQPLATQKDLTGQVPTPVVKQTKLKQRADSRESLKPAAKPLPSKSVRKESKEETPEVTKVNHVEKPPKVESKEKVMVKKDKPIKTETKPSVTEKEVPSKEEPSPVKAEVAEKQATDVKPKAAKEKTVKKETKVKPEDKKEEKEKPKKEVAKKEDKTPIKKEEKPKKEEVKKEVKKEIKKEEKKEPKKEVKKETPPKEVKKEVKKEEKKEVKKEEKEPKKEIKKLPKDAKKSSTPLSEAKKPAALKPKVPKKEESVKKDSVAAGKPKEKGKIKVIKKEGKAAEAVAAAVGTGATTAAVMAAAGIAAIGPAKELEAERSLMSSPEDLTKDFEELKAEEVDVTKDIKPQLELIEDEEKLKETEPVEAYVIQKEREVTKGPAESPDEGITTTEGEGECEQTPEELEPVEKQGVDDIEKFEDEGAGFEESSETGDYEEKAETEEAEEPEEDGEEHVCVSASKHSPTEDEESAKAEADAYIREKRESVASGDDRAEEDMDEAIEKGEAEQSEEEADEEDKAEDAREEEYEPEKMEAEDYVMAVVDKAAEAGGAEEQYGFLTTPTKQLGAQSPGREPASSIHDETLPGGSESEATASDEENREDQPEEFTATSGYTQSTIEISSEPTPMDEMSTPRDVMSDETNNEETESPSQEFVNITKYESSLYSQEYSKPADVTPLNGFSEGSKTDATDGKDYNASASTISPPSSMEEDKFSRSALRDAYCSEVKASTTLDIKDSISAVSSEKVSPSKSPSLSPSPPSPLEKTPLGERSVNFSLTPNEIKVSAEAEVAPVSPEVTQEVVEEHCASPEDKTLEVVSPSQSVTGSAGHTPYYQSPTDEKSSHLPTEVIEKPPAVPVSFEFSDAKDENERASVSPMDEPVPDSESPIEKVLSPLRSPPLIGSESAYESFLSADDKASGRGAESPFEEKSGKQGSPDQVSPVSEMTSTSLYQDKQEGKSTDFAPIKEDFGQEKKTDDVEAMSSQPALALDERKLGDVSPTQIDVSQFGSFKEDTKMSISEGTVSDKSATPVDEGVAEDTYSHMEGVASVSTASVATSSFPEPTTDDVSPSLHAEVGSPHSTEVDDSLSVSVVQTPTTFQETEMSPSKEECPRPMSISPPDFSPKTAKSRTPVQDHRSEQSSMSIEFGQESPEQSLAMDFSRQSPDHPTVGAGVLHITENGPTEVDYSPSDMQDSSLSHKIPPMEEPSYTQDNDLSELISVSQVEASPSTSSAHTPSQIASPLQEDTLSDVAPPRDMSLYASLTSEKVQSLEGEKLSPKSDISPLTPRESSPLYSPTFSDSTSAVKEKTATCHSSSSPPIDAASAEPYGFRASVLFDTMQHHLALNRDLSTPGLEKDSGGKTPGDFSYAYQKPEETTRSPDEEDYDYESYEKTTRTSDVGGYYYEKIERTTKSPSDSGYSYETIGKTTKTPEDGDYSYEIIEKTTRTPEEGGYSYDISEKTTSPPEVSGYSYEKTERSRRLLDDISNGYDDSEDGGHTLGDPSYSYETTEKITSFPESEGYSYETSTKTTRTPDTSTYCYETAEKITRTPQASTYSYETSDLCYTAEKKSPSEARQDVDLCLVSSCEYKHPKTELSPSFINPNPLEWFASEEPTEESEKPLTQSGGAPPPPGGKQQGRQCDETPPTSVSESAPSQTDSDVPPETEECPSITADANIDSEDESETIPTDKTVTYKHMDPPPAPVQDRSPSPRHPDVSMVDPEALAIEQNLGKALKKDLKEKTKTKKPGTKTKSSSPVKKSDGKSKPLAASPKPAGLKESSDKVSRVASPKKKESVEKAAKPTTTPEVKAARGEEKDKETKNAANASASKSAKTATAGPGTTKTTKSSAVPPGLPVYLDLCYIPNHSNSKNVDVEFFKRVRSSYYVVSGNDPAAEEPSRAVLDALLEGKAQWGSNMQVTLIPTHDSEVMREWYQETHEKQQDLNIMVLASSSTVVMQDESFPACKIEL
Sequence of UniProt P10809 (P10809 whole entry, looked up): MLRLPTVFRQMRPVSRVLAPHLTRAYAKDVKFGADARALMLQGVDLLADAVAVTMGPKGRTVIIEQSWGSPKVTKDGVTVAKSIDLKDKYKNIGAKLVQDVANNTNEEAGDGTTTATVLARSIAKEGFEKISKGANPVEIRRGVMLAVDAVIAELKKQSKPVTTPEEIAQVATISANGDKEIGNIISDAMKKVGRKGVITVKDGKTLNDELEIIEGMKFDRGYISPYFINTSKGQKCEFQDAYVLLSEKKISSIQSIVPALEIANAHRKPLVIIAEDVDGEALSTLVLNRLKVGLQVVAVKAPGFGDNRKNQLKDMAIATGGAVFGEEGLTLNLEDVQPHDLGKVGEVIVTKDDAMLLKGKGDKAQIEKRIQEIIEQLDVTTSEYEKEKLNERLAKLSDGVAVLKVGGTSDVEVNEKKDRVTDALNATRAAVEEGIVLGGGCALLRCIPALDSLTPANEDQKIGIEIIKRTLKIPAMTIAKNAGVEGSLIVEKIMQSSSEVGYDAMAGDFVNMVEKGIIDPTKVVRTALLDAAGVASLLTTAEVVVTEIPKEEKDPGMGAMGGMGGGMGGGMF

| Target | log2 ratio of iodoacetamide-alkyne labeling |
| --- | --- |
| RPL17 C144 (UniProt P18621) | 0.131 (inactive) |
| MSH2 C333 (UniProt P43246) | 1.16 (active) |
| MAP1B C1228 (UniProt P46821) | 0.169 (inactive) |
| RPL14 C42 (UniProt P50914) | 1.82 (active) |
| CTSB C319 (UniProt P07858) | 0.512 (inactive) |
| HNRNPH1 C267 (UniProt P31943) | 0.211 (inactive) |
| MPG C56 (UniProt P29372) | 1.66 (active) |
| EEF2 C557 (UniProt P13639) | -0.298 (inactive) |
| PPP2R1A C154 (UniProt P30153) | 0.637 (inactive) |
| HNRNPA3 C196 (UniProt P51991) | -0.0216 (inactive) |
| RPL9 C134 (UniProt P32969) | 0.0357 (inactive) |
| MTHFD1 C143 (UniProt P11586) | -0.0254 (inactive) |
| SFPQ C297 (UniProt P23246) | -0.122 (inactive) |
| OAT C306 (UniProt P04181) | 0.00204 (inactive) |
| BCR C395 (UniProt P11274) | 1.17 (active) |
| MSN C284 (UniProt P26038) | -0.16 (inactive) |
| ASS1 C132 (UniProt P00966) | 0.124 (inactive) |
| CAST C408 (UniProt P20810) | 1.01 (active) |
| RPL4 C208 (UniProt P36578) | 0.273 (inactive) |

| Target | log2 ratio of iodoacetamide-alkyne labeling |
| --- | --- |
| ENO1 C357 (UniProt P06733) | -0.0848 (inactive) |
| UniProt P10155_C71 | 0.136 (inactive) |
| CYC1 C219 (UniProt P08574) | 0.0599 (inactive) |
| MTOR C300 (UniProt P42345) | 0.376 (inactive) |
| ACADSB C175 (UniProt P45954) | 0.109 (inactive) |
| PDHB C306 (UniProt P11177) | -0.122 (inactive) |
| RPL27A C144 (UniProt P46776) | 0.155 (inactive) |
| ANXA7 C327 (UniProt P20073) | 0.191 (inactive) |
| ATIC C363 (UniProt P31939) | 0.3 (inactive) |
| HSPD1 C442 (UniProt P10809) | 1.2 (active) |
| RRM1 C26 (UniProt P23921) | 0.0708 (inactive) |
| DSP C174 (UniProt P15924) | 1.06 (active) |
| CCT3 C475 (UniProt P49368) | 0.185 (inactive) |
| COIL C126 (UniProt P38432) | 0.729 (inactive) |
| PML C338 (UniProt P29590) | 0.413 (inactive) |
| VDAC2 C227 (UniProt P45880) | 1.39 (active) |
| OAT C253 (UniProt P04181) | 0.0787 (inactive) |
| FASN C1186 (UniProt P49327) | -0.0549 (inactive) |
